Screens (PubChem)
SARS PLpro yeast: inhibitors of SARS-CoV papain-like protease in yeast; actives 0.19% (n = 330,000); S. cerevisiae expressing SARS-CoV PLpro, growth rescue; Potency, µM (series often up to 32.9 µM), most hits filed as activators; calls by dose curve; also: nearly all actives have a fitted effect of over 55% in size
Sm TGR block: blocks Schistosoma mansoni thioredoxin glutathione reductase; Q962Y6; actives 3% (n = 360,000); purified TGR, DTNB reduction, TNB absorbance 405 nm; Potency, µM (titrated, usually from 114 µM), hits mostly inhibitors; also: nearly all actives have a fitted effect of over 60% in size
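First, TGR (20 nM dispensed) and NADPH were mixed with compound. Second, a 15 min room-temperature incubation followed. Third, further NADPH and then DTNB were added to start the reaction. Finally, TNB absorbance was monitored kinetically.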
Pf growth 96h: P. falciparum growth inhibition at 96 hour, primary screen for plastid delayed-death inhibitors. P. falciparum luciferase reporter growth, 96 h. Potency, µM (doses to about 28.7 µM), usual class: inhibitors. actives 6.9% (n = 320,000)
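Luminescence readout: decreased luciferase signal marks inhibited growth of reporter-expressing P. falciparum in infected red cells (2% hematocrit, 0.05% parasitemia final), exposed to compound two generations (96 h, 37 C, 5% CO2).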
HCMV inh: inhibitors of human cytomegalovirus | AID 1259415 | activity change, negative = inhibition, % at 57.5 µM | actives 4.5% (n = 410,000) | HFF cells, HCMV-luciferase reporter, 72 h; stronger effect = lower value; in the data active = activity change below about -60%; inconclusive = no clear call, values can overlap the other calls; inactive = above about -39%
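Inhibition of viral replication was scored as loss of reporter luminescence in HFFs infected with HCMV-luciferase (MOI 1 PFU/cell) for 72 h; compounds tested at 2 doses, normalized to buffer and Salinomycin controls.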
Pf growth 48h: inhibits P. falciparum growth in the first generation, 48 h. P. falciparum luciferase growth in erythrocytes, 48 h. actives 5.9% (n = 310,000). Potency, µM (series often up to 28.7 µM), usual class: inhibitors
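Read-out is firefly luciferase luminescence from an integrated reporter in P. falciparum, so falling signal marks reduced parasite growth. Infected erythrocytes were at 2% hematocrit and 0.1% parasitemia (final) in Albumax-supplemented RPMI 1640.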
HCV inhibitor: blocks hepatitis C virus | Huh7.5.1 HCVcc-Cre infection, luciferase reporter, 44 h | Potency, µM (titrated, usually from 41.8 µM), usual class: inhibitors | actives 3.4% (n = 340,000) | AID 651820
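Infectious HCVcc-Cre (~0.5 moi) was added to cells just after compound, with cells seeded 4 h earlier at 1,000 per well. Luciferase activity after 44 h culture reported infection; substrate was incubated 15 min at room temperature before reading.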
A number is an active result; . = inactive; ? = inconclusive; / = no result given; ! = not active in a repeat; [ ] = another dose, or the depositor's remark. Shown are actives, neighbours in structure and some others; about 15% of the full set was active somewhere. Unless noted, calls follow the shape of the dose curve; as a rule, active = well fitted curve in the direction sought with a large enough effect; inconclusive = small, poorly fitted or top-dose-only effect, or another doubt; inactive = no such curve, though single readings can be large; an effect the other way counts as inactive or inconclusive.

SMILES	SARS PLpro yeast	Sm TGR block	Pf growth 96h	HCMV inh	Pf growth 48h	HCV inhibitor
CS(=O)(=O)c1nc(-c2ccccc2)cc(-c2ccccc2)c1C#N	.	.	1.7µM	/	?	28µM
CC(C)(C)CNC(=O)c1cccc2c1C(=O)c1ccc(-c3cc4ccccc4o3)cc1S2(=O)=O	.	/	/	.	/	.
CCOC(=O)c1cnc2c(ccc3ccccc32)c1Nc1ccc(C(C)=O)cc1	/	.	/	.	/	/
Nc1c(Cl)ncnc1NCCc1ccc(O)cc1	.	.	.	-70	.	6.3µM
COc1cc(/C=N/Nc2ncc(C(F)(F)F)cc2Cl)cc(OC)c1OC	.	.	?	.	4.7µM	?
COc1ccc2cc3c(N)nn(C(=O)c4ccc(F)cc4)c3nc2c1	.	.	?	-87	?	.
O=C(c1ccc(Cl)c(S(=O)(=O)NCc2ccco2)c1)N1CCN(c2ccccc2F)CC1	.	.	?	.	/	.
COc1cccc(-c2ccc(NC(=O)C3CCCN(Cc4cccc(C)n4)C3)cc2)c1 (configuration not stated)	/	/	/	.	/	/
O=C(N/N=C/c1ccccc1C(=O)O)c1cc(-c2ccc3c4c(cccc24)CC3)n[nH]1	.	.	.	-61	?	.
CNC(=S)N/N=C1\CC(c2ccccc2)Oc2ccccc21 (configuration not stated)	.	.	6.6µM	?	10µM	?
COc1ccc2cc3c(N)nn(C(=O)c4cccc(F)c4)c3nc2c1	.	.	.	-81	.	.
Cc1ccc(-n2c(=O)c3c(c4cc(C)ccc4n3C)n(CC(=O)N3CCCC3)c2=O)cc1	/	.	/	.	/	/
COc1ccc(C2/C(=C(/O)c3ccc(C)cc3)C(=O)C(=O)N2c2ccccn2)cc1 (configuration not stated)	.	.	.	.	.	.
COc1ccc(CCNc2nc(-c3ccccn3)cs2)cc1OC	.	.	?	.	?	?
CCCn1c(SCC(=O)N2CCCC2)nc2c1c(=O)n(C)c(=O)n2C	.	.	1.2µM	.	.	.
CCn1cc(C(=O)NCCc2ccc(OC)c(OC)c2)c(=O)c2cc(S(=O)(=O)N(C)C3CCCCC3)ccc21	/	.	/	-72	/	/
Cc1ccc2cc(CN(Cc3nnnn3Cc3ccco3)CC3CCCO3)c(=O)[nH]c2c1C (configuration not stated)	.	18µM	.	.	?	.
Cc1cccc(CC(=O)N2CC(=O)Nc3ccc(Br)cc3C2c2ccc(F)cc2)c1 (configuration not stated)	/	.	/	?	/	/
COc1ccc(OC)c(-c2cc(C(=O)Nc3c(C)nn(Cc4ccccc4Cl)c3C)no2)c1	.	.	.	.	13µM	16µM
CCN(CC)S(=O)(=O)c1ccc2[nH]cc(C(=O)NCCCN3CCCCC3C)c(=O)c2c1 (configuration not stated)	.	.	/	-73	10µM	.
Cc1ccc(NC(=O)C(=O)C2C(=O)Nc3ccccc32)cc1 (configuration not stated)	.	.	.	.	.	.
Cc1nonc1NC(=O)OC1CCCCC1	.	.	1µM	.	?	.
O=C(Cn1ncc2c3ccccc3n(Cc3ccccc3)c2c1=O)NCCc1ccc(Cl)cc1	/	.	/	-69	/	/
CC(C)CNC(=O)c1ccc(NC(=O)c2cccs2)cc1	.	.	.	.	.	.
C=CCn1c(SCC(=O)Nc2sccc2C(N)=O)nc2sc(C)c(C)c2c1=O	.	39.8µM	/	?	.	?
SMILES	SARS PLpro yeast	Sm TGR block	Pf growth 96h	HCMV inh	Pf growth 48h	HCV inhibitor
CO/N=C/NC(=O)NOCc1c(Cl)cccc1Cl	/	.	.	-104.0	.	.
Cc1cn2c(=O)cc(COc3ccccc3NC(=O)c3ccccc3C)nc2s1	/	.	/	.	/	/
COc1ccc(C(C(=O)NCc2ccc(F)cc2)N(C(=O)c2csnn2)C2CC2)cc1 (configuration not stated)	.	.	.	.	.	.
Cc1ccn2cc(-c3cccc(S(=O)(=O)N4CCCC4)c3)nc2c1	.	.	.	-64.1	.	11.2µM
CCOc1ccc(/C=C/C(=O)CCC(=O)O)cc1	.	.	.	.	.	.
Cc1ccc2nc(-c3ccccc3)cc(C(=O)Nc3cccnc3)c2c1	.	.	1.7µM	.	2.1µM	.
C/C(=N\Nc1ccccn1)c1ccc(S(=O)(=O)NCc2ccco2)cc1	.	.	.	.	.	.
CCN(CC(=O)NC(C)(C)C)C(=O)c1ccccc1SCC(=O)NC1CCCCCCC1	/	.	?	.	10µM	/
Cc1ccc(C(C)C)c(OCC(=O)Nc2ccc(S(=O)(=O)Nc3onc(C)c3C)cc2)c1	/	.	/	.	/	/
CCn1c(=O)c2sccc2n2c(CCCC(=O)NCc3cccnc3)nnc12	.	.	13µM	.	.	.
Cc1cc(C)cc(-n2c(N)c(C(=O)Nc3c(C)n(C)n(-c4ccccc4)c3=O)c3nc4ccccc4nc32)c1	.	.	2.9µM	.	.	?
COP(=O)(Cc1ccc(C#N)o1)OC	.	22µM	.	.	.	.
O=C(Cn1ncc2c([nH]c3ccccc32)c1=O)Nc1cccc(C(F)(F)F)c1	/	.	/	.	/	/
Cc1ccnc(Nc2nc(-c3ccccc3)cs2)c1	.	?	.	.	.	?
C(=C\c1ccccc1)/CN1CCN(C(c2ccccc2)c2ccccc2)CC1	.	.	.	?	.	.[8.37 µM]
CCOC(=O)C(O)(c1ccc(NC(=O)NC2CCCCC2)cc1)C(F)(F)F (configuration not stated)	.	.	.	.	/	?
CCCNC(=O)c1cn(CC)c2cc(N3CCN(C(=O)c4ccco4)CC3)c(F)cc2c1=O	.	.	3.3µM	.	?	10µM
COc1ccccc1NS(=O)(=O)c1cccc(NC(=O)C2CC(=O)N(Cc3ccccc3)C2)c1 (configuration not stated)	.	.	.	.	?	14µM
COc1ccc(C(=O)Oc2ccc3ccc(=O)oc3c2)cc1	.	.	.	.	/	.
O=C(Nc1ccc(S(=O)(=O)N2CCCC2)cc1)C1CC(=O)N(CCc2ccccc2)C1 (configuration not stated)	/	/	/	.	/	/
COC(=O)C(O)(c1ccc(N(C)C(=O)c2ccc(Cl)c(Cl)c2)cc1)C(F)(F)F (configuration not stated)	.	.	.	.	.	.
COc1ccccc1NC(=O)C1=C(C)Nc2nc(SCc3ccccc3)nn2C1c1cccs1 (configuration not stated)	/	.	/	?	/	/
C=CCn1c(SCC(=O)Nc2ccccc2C)nc2sc(C)c(C)c2c1=O	.	.	?	?	?	.
CCOc1ccc(C(=O)Nc2ccc3nc(N4CCN(CC)CC4)cc(C)c3c2)cc1	.	.	.	?	2.33µM	?
COc1ccc(N2CCN(C(=O)c3cccnc3)CC2)c([N+](=O)[O-])c1	.	.	.	.	.	.
COc1ccc(C2/C=C\CN(S(=O)(=O)c3ccc4ccccc4c3)CC(=O)N2Cc2ccc(F)cc2)cc1 (configuration not stated)	.	.	?	.	13µM	?
Cc1ccc(Cl)cc1NC(=O)CN1CCN(S(=O)(=O)N2CCC(C)CC2)CC1	.	.	.	.	.	?
CCC(C)c1ccccc1NC(=O)COC(=O)C1=COCCO1 (configuration not stated)	.	.	.	.	.	.
